Test results: PubChem BioAssay (Tox21)
Records with an inconclusive call do not appear. The source made the active and inactive calls. Unless noted, the call rests on the fitted dose curve; in most records, active means well fitted curve in the direction sought with a large enough effect in the repeat runs; inconclusive means weak or mixed curves; inactive means no such curve, though single readings can be large; an effect the other way counts as inactive or inconclusive.

What was measured:
[1] = target: Progesterone receptor (Homo sapiens) (UniProt P06401); experiment: qHTS assay to identify small molecule agonists of the progesterone receptor (PR) signaling pathway (AID 1346784; calls by dose curve; further: nearly all actives have a fitted effect of over 30% in size; further: potency means the concentration at half of the fitted maximal effect)
In short: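 Compounds were tested for PR agonism in HEK 293T cells bearing a beta-lactamase gene under UAS control. Treatment lasted 16 hr at 37C; signal came from fluorescence of a FRET substrate.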

[2] = qHTS assay to identify small molecule antagonists of the progesterone receptor (PR) signaling pathway - cell viability counter screen (AID 1346798); further: series mostly up to about 92 µM; nearly all actives have a fitted effect of over 50% in size
In short: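 Following a 4 hr attachment, PR-UAS-bla HEK293T cells in charcoal-stripped FBS medium were exposed to compounds with R5020 for 16 hr; CellTiter-Glo was added and luminescence read after 30 min at room temperature.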

[3] = qHTS assay to identify small molecule antagonists of the TGF-beta/Smad signaling pathway - cell viability counter screen (AID 1346824); further: nearly all actives have a fitted effect of over 50% in size
In short: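 SBE-bla HEK 293T cells were plated overnight at 37 C, then given compounds in DMSO plus TGF-beta1 (added as 0.25 ng/mL solution) for 5 hr. After the bla read, CellTiter-Glo was added to the same wells and luminescence read after 30 min at room temperature.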

[4] = qHTS assay to identify small molecule agonists of the TGF-beta/Smad signaling pathway - cell viability counter screen (AID 1346829); further: top concentration of the series differs between compounds; nearly all actives have a fitted effect of over 45% in size
In short: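 Same-well cytotoxicity: CellTiter-Glo added after the 2 hr room-temperature beta-lactamase substrate step, luminescence measured 30 min later; cells had 5 hr of compound at 37 C.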

[5] = qHTS assay to identify small molecule agonists of the TGF-beta/Smad signaling pathway (AID 1346859; active means well fitted activation curve with a large enough effect in the signal ratio in the repeat runs, not every such curve was filed as active; the % refers to the signal ratio; further: series mostly up to about 77 µM)
In short: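 Each well held 4,000 SBE-bla HEK 293T cells incubated overnight before compound addition; 5 hr later the cleavable FRET substrate went on for 2 hr at room temperature, and fluorescence was read at two emissions.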

[6] = qHTS assay to identify small molecule agonists of the progesterone receptor (PR) signaling pathway - cell viability counter screen (AID 1346799; calls by dose curve; further: nearly all actives have a fitted effect of over 45% in size)
In short: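 Here, 3,000 PR-UAS-bla HEK293T cells per well were treated with compounds for 16 hr after a 6 hr preincubation at 37C and 5% CO2; cell viability is the CellTiter-Glo luminescence signal.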

[7] = target: Thyrotropin-releasing hormone receptor (Homo sapiens) (UniProt P34981); experiment: qHTS assay to identify small molecule antagonists of the thyrotropin-releasing hormone receptor (TRHR) signaling pathway (AID 1346877; active means well fitted inhibition curve with a large enough effect in the repeat runs, not every such curve was filed as active; further: series mostly up to about 51 µM)
In short: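 Overnight-plated (18 h, 37 °C) HEK293 cells expressing TRHR were dye-loaded 2 h, treated with compound, then stimulated with TRH at 1 nM final. Fluorescence intensity was captured every second for 3 min.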

[8] = target: Thyrotropin-releasing hormone receptor (Homo sapiens) (UniProt P34981); experiment: qHTS assay to identify small molecule agonists of the thyrotropin-releasing hormone receptor (TRHR) signaling pathway (AID 1346891; calls by dose curve; further: series mostly up to about 58 µM)
In short: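 Screening of agonists relied on calcium signalling in HEK293 cells expressing human TRHR: dye loading 2 h at 37 °C preceded compound addition and a 3-min fluorescence time course.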

[9] = Human pregnane X receptor (PXR) small molecule agonists, qHTS cell viability counter screen (AID 1346977); further: nearly all actives have a fitted effect of over 50% in size; further: potency means the concentration at half of the fitted maximal effect
In short: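 Tox21 qHTS format; PXR-Luc HepG2, 2,000/well, charcoal-stripped FBS 5%. Cpd exposure 24hr. Read: CellTiter-Fluor fluorescence, multiplexed with luciferase.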
On the % scale 0 is the no-effect control and ±100 the full control effect.

Chain of Progesterone receptor (Homo sapiens) (P06401 whole entry, looked up): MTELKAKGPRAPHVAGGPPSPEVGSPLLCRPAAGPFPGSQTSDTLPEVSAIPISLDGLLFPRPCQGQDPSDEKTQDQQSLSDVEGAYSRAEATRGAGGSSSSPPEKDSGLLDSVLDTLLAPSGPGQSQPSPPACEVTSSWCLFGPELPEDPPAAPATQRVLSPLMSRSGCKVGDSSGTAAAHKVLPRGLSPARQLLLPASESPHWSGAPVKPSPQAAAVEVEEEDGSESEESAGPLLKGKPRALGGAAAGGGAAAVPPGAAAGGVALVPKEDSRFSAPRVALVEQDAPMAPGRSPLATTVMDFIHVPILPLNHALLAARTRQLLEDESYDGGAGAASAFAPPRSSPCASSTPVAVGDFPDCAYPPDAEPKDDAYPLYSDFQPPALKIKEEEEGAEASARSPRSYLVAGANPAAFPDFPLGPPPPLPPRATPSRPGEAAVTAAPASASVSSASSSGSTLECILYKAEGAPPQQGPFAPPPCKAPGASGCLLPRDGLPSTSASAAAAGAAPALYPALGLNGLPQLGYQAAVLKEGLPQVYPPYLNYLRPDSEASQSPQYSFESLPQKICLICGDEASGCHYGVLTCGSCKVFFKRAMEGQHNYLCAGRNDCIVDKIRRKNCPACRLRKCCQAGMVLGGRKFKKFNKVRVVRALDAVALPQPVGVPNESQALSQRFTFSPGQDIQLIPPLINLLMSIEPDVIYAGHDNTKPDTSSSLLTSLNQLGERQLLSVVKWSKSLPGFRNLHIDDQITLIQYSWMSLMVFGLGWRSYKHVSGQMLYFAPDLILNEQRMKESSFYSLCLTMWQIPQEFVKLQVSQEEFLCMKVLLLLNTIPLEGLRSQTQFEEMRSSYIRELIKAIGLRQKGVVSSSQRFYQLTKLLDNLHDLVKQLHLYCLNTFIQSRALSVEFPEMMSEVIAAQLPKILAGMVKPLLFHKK
Chain of Thyrotropin-releasing hormone receptor (Homo sapiens) (P34981 whole entry, looked up): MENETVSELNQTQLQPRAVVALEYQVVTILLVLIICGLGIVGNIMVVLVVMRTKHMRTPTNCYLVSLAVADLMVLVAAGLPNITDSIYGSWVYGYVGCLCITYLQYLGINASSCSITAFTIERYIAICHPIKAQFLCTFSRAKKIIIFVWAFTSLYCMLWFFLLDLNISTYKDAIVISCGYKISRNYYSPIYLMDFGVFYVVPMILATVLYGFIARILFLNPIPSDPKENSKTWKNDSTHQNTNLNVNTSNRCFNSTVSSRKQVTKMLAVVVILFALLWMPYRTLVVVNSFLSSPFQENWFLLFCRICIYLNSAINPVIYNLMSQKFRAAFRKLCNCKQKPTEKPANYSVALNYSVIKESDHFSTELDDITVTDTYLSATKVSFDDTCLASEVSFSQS

CCC(C)(C)C1CCC(O)CC1 (centres undefined)
inactive: Potency [1] | Potency [2] | outcome [3] | outcome [4] | outcome [5]

O=C(CCCN1CCN(c2ccc(F)cc2)CC1)NC1c2ccccc2CSc2ccccc21 (centres undefined)
active: Potency [9] 21.1 µM
inactive: Potency [1] | Potency [6] | outcome [3] | outcome [4] | outcome [5] | outcome [7] | Potency [8]

CC1=CC(=O)CC(C)(C)C1(O)/C=C/C(C)=C\C(=O)O (centres undefined)
inactive: Potency [1] | Potency [2] | outcome [3] | outcome [4] | outcome [5] | outcome [7] | Potency [8] | Potency [9]

COc1ccc([C@@H]2Sc3ccccc3NC(=O)[C@@H]2O)cc1
inactive: Potency [1] | Potency [6] | outcome [3] | outcome [4] | outcome [5]

CCOC(=O)N1CCC(n2c(=O)[nH]c3cc(Cl)ccc32)CC1
inactive: Potency [1] | outcome [3] | outcome [4] | outcome [5] | outcome [7] | Potency [8]

CC1=CC(O)CC(C)(C)C1 (centres undefined)
inactive: Potency [1] | Potency [2] | Potency [6] | outcome [3] | outcome [5] | Potency [9]

CCCc1c(OCCCOc2ccc(OCC(=O)O)cc2)ccc(C(C)=O)c1O
inactive: Potency [1] | Potency [6] | outcome [3] | outcome [4] | Potency [9]

O=C(O)c1c(O)c(-c2ccccc2)nc2ccccc12
inactive: Potency [1] | Potency [6] | outcome [3] | outcome [4] | outcome [5] | Potency [9]

Cc1cc(OI)c(C(C)C)cc1-c1cc(C(C)C)c(OI)cc1C
inactive: Potency [1] | Potency [2] | Potency [6] | outcome [3] | outcome [4] | outcome [5] | outcome [7] | Potency [8] | Potency [9]

CO[C@@]12[C@H](COC(N)=O)C3=C(C(=O)C(C)=C(N)C3=O)N1C[C@@H]1N[C@@H]12
inactive: Potency [1] | Potency [2] | outcome [3] | outcome [5]
active: Potency [9] 11.9 µM

CCCCC/C(=C\c1ccccc1)CO
inactive: Potency [1] | Potency [2] | Potency [6] | outcome [3] | outcome [4] | outcome [5] | outcome [7] | Potency [8] | Potency [9]

CCCC(=O)O[C@]1(C(=O)COC(=O)CC)CC[C@H]2[C@@H]3CCC4=CC(=O)CC[C@]4(C)[C@H]3[C@@H](O)C[C@@]21C
inactive: activation [1] 3.7% [at 19 µM] | activity change, negative = cytotoxicity [2] -3.5% [at 18.9 µM] | activity change, negative = cytotoxicity [6] 17.2% [at 19 µM] | viability change, negative = cytotoxic [3] -0.584% [at 15.8 µM] | activity change, negative = cytotoxicity [4] -0.518% [at 15.8 µM] | activation [5] 5.59% [at 15.8 µM] | activity, negative = inhibition [7] -1.85% [at 10.5 µM] | activation [8] -0.132% [at 11.8 µM] | activity change, negative = cytotoxicity [9] 12.4% [at 19 µM]

CC1(C)O[C@@H]2C[C@H]3[C@@H]4CCC5=CC(=O)C=C[C@]5(C)[C@H]4[C@@H](O)C[C@]3(C)[C@]2(C(=O)CO)O1
active: Potency [1] 0.133 µM
inactive: Potency [2] | outcome [3] | outcome [4] | outcome [7] | Potency [8] | Potency [9]

Cc1oc(C)c(C(=O)Nc2ccccc2)c1C
inactive: Potency [1] | Potency [2] | Potency [6] | outcome [5] | outcome [7] | Potency [8] | Potency [9]

CCCOc1ccc(S(=O)(=O)N2CCN(CC)CC2)cc1-c1nc2c(CC)n(Cc3ccccn3)nc2c(=O)[nH]1
inactive: Potency [1] | Potency [6] | outcome [3] | outcome [4] | outcome [7] | Potency [8]

[O]=[Bi]
inactive: activation [1] 4.47% [at 8.39 µM] | activity change, negative = cytotoxicity [6] 0% [at 8.39 µM] | viability change, negative = cytotoxic [3] -10.5% [at 6.97 µM] | activity change, negative = cytotoxicity [4] -9.02% [at 6.97 µM] | activation [5] 2.8% [at 6.97 µM] | activity, negative = inhibition [7] 3.48% [at 4.65 µM] | activation [8] -0.278% [at 5.23 µM] | activity change, negative = cytotoxicity [9] 1.27% [at 8.39 µM]

N#C/C(=C1/SC[C@@H](c2ccc(Cl)cc2Cl)S1)n1ccnc1
inactive: Potency [1] | outcome [3] | outcome [4] | outcome [7] | Potency [8]

O=C(CCCCCCC(=O)Nc1ccccc1)NO
inactive: Potency [1] | Potency [2] | Potency [6] | outcome [3] | outcome [5] | outcome [7] | Potency [8]
active: Potency [9] 8.41 µM

CCC(C(=O)OCCOCCN(CC)CC)c1ccccc1 (centres undefined)
inactive: Potency [1] | Potency [2] | Potency [6] | outcome [3] | outcome [4] | outcome [5] | outcome [7] | Potency [8] | Potency [9]

C[Si](NC1CCCCC1)(NC1CCCCC1)NC1CCCCC1
inactive: Potency [1] | outcome [3] | outcome [4] | outcome [5] | outcome [7] | Potency [8] | Potency [9]

O=C(N/N=C/c1ccc([N+](=O)[O-])o1)c1ccc(O)cc1
inactive: Potency [1] | Potency [2] | outcome [3] | outcome [5] | outcome [7] | Potency [8]

CC(=O)[C@H]1CC[C@H]2[C@@H]3C[C@H](C)C4=CC(=O)CC[C@]4(C)[C@H]3[C@@H](O)C[C@]12C
inactive: outcome [3] | outcome [4] | outcome [5] | outcome [7] | Potency [8]
active: Potency [1] 0.0067 µM

O=C(CCCN1CCC(O)(c2ccc(Br)cc2)CC1)c1ccc(F)cc1
inactive: Potency [1] | Potency [2] | Potency [6] | outcome [3] | outcome [4] | outcome [5] | outcome [7] | Potency [8] | Potency [9]
